The values that follow come from PubChem BioAssay AID1863 (Southern Research Specialized Biocontainment Screening …, 2009).

Hit rate of the full screen: of about 300,000 compounds, about 480 (0.16%) were called active.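 How the source made its calls: active means inhibition over 29.93%, a cutoff 3 SD above the screen mean, later confirmed by dose response; inconclusive means inhibition over 29.93% but no dose response follow-up; inactive means inhibition at most 29.93% or unconfirmed.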 Only a sample is shown. Potency and affinity values are given separately.

The experiment is described as follows: inhibitors of PhoP regulon expression, primary screen, Salmonella Typhimurium, GFP reporter (AID 1863).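 Further: 0% = low Mg2+ inducing control and 100% = high Mg2+ repressing control.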 Conditions: S. Typhimurium PhoP-regulated promoter GFP reporter, 4 h; at 50 µM; stronger effect = higher value.
By inhibition is commonly meant the relative decrease from the control value, in per cent. Take `O=C(Nc1ccccc1)c1cnc(-c2ccccc2)nc1-c1ccccc1`: the inhibition was -0.26% (inactive). To `NC(=O)C1CCN(C(=O)CSc2ccccn2)CC1` belongs -5.25% (inactive). The result for `CCCCCCNC(=O)c1cc(S(=O)(=O)N2CCc3ccccc32)ccc1F` reads -0.27% (inactive); that for `O=C(NNCc1ccc(O)cc1)c1ccccc1Cl`, -5.79% (inactive).

For the compound `CCOC(=O)C(NC(C)=O)C(O)c1ccc([N+](=O)[O-])cc1` (stereo not given), the inhibition was 4.56% (inactive).

For the compound `O=C(O)CC(Cc1ccccc1)C(=O)Nc1ccc([N+](=O)[O-])cc1` (stereo not given), the inhibition was -0.18% (inactive). As for `O=C(Cc1ccccc1)NC(C(=O)O)C(O)c1ccc([N+](=O)[O-])cc1` (stereo not given), the inhibition was 2.69% (inactive). With `O=C(O)CC(Cc1ccc(Cl)cc1)C(=O)Nc1ccc([N+](=O)[O-])cc1` (stereo not given), the inhibition is -6.77% (inactive). On to `O=[N+]([O-])c1ccc(C(O)C(CO)NC(=S)Nc2ccccc2)cc1` (stereo not given), for which the inhibition is -9.91% (inactive). Consider `NC(CO)C(O)c1ccc([N+](=O)[O-])cc1` (stereo not given), for which the inhibition is 2.92% (inactive). With `COc1ccc(S(=O)(=O)N2CCCCCC2)cc1N(C)S(=O)(=O)c1ccc(C)cc1`, the inhibition was -9.69% (inactive). The result for `CCCC(=O)N(c1ccc(OCC)cc1)C1C=CS(=O)(=O)C1` (stereo not given) reads -5.2% (inactive); that for `CCOC(=O)c1cn(C2CC2)c2c(F)c(F)c(F)cc2c1=O`, -6.9% (inactive). `O=C(O)c1cn(C2CCCCC2)c2ccccc2c1=O`: the inhibition is -3.48% (inactive). The result for `C[C@@H]1CN(c2c(F)c(N)c3c(=O)c(C(=O)O)cn(C4CC4)c3c2F)C[C@H](C)N1` reads -7.7% (inactive). As to `COC(=O)C(c1cc(OC)c(O)c(OC)c1)(N1CCNC(C)C1)C(F)(F)F` (stereo not given), the inhibition is 1.17% (inactive).

`COC(=O)c1ccc(NC(=O)C(OC)c2ccccc2)cc1` (stereo not given): the inhibition was 5.34% (inactive).

With `O=C(NNC(=O)c1ccccc1OCc1ccc(F)cc1)c1ccccc1O`, the inhibition is 1.71% (inactive).

With `COc1cccc(Oc2ccc(S(=O)(=O)N3CCCC3)cc2[N+](=O)[O-])c1`, the inhibition is -0.65% (inactive). The result for `COc1ccc([C@@H]2[C@@H]3C(=O)N(C(C)(C)C)C(=O)[C@@H]3[C@]3(Cc4ccccc4)C(=O)N(c4ccccc4)C(=O)N23)cc1` reads 6.74% (inactive); that for `O=C(COc1ccccc1F)NNC(=O)c1ccc2c(=O)n3c(nc2c1)CCC3`, -5.21% (inactive); that for `CC(CN1CCCCC1)OC(=O)C(C)(c1ccccc1)c1ccccc1` (stereo not given), -9.7% (inactive). Turning to `O=S(=O)(NCC1CCCO1)c1ccc(S(=O)(=O)N(Cc2ccc(F)cc2)Cc2ccco2)cc1` (stereo not given), the inhibition was 2.4% (inactive). To `CCCC(=O)Nc1c2c(nc3ccccc13)N(c1ccccc1)CC2` belongs -4.18% (inactive). `CCN(CCCCN1C(=O)c2ccccc2C1=O)c1ccc2c(c1)C(=O)N(C)C2=O`: the inhibition was -8.03% (inactive).

As for `COc1ccc(-c2cc3ccccc3n2CC(O)Cn2nc(C)cc2C)cc1` (stereo not given), the inhibition is 1.53% (inactive). As for `O=C(O)c1cn(-c2ccc(F)cc2)c2cc(Cl)c(F)cc2c1=O`, the inhibition is 5.58% (inactive). The result for `O=C(O)c1cn(-c2ccc(N3CCCC3)c(F)c2)c2c(F)c(F)c(F)cc2c1=O` reads -6.63% (inactive).

Turning to `O=C(/C=C/c1ccc([N+](=O)[O-])cc1)NCCc1ccccc1`, the inhibition is 6.48% (inactive). To `O=c1cc(N2CCN(c3ccccc3F)CC2)[nH]c(=O)n1-c1ccc(Br)cc1` belongs -3.95% (inactive).

In the case of `Cc1sc2ncnc(N/N=C/c3ccc(O)cc3)c2c1C`, the inhibition was 11.1% (inactive). To `C/C(=N\Nc1ncc(Cl)cc1Cl)c1ccccn1` belongs 9.66% (inactive); to `Cc1sc2ncnc(Nc3ccccc3)c2c1C`, 8.39% (inactive).

In the case of `Cc1sc2ncnc(N/N=C/c3cccc(O)c3)c2c1C`, the inhibition was -0.11% (inactive). To `C=CCN(c1ccc(C(=O)NCCCn2ccnc2)cc1)S(C)(=O)=O` belongs 0.81% (inactive). For `Cc1ccc2c(=O)c(C(=O)c3ccc(F)cc3)cn(CC(=O)NCc3ccco3)c2n1`, the inhibition is -4.56% (inactive). The result for `CCOC(=O)c1c(NC(=O)COC(=O)c2ccccn2)sc(C(=O)N(C)C)c1C` reads 2.57% (inactive); that for `C/C(=N\NC(=O)c1cc(Br)ccc1O)c1ccccn1`, 3.69% (inactive); that for `C/C(=N\NC(=O)c1ccccc1Cl)c1ccccn1`, 5.97% (inactive). With `COc1ccc(CC(=S)NCCc2ccccc2)cc1`, the inhibition was -4.36% (inactive).

For `O=C(NC1CCCC1)C(c1ccccn1)N(Cc1ccc(F)cc1)C(=O)c1csnn1` (stereo not given), the inhibition was 0.43% (inactive). The result for `CC(=O)Oc1ccc(OC(C)=O)c(SCCCCCCl)c1` reads -1.06% (inactive); that for `CCCCCCSc1cc(-c2nc3ccc(Cl)cn3c2NCCCC)ccc1OC`, -3.84% (inactive). To `CCCCn1nnnc1NCc1cc(OC)c(OC)cc1OC` belongs 35.9% (inactive); to `COc1cc2ccc3c(CCN(C)C)cc(OC)c(OC)c3c2cc1OC`, -2.35% (inactive); to `O=C(Nc1ccc(S(=O)(=O)N2CCc3ccccc3C2)cc1)C1CCCO1` (stereo not given), 13.2% (inactive). To `CCCCCn1c(CCNC(=O)c2cccs2)nc2ccccc21` belongs 11.2% (inactive); to `COc1ccccc1C(=O)OCc1ccc2sc(C)nc2c1`, 5.75% (inactive); to `C=CCNc1nc(Cl)nc(Nc2ccc([N+](=O)[O-])cc2)n1`, 13.8% (inactive). Regarding `CC(C)c1cc(=O)n2[nH]c(SCc3ccccc3Cl)nc2n1`, the inhibition was -7.54% (inactive). The result for `CCCOc1ccc(C(=O)NCCC(=O)NCCCC(=O)O)cc1` reads 8.01% (inactive); that for `CN(C)C/C(Cl)=C(\Cl)c1ccccc1`, 4.69% (inactive); that for `COC(=O)c1c(NC(=O)c2ccco2)sc2c1CCN(C(C)C)C2`, 3.8% (inactive). Turning to `CN1CCc2c(sc(NC(=O)c3ccco3)c2C(N)=O)C1`, the inhibition is -4.37% (inactive).

For `CC(C)N1CCc2c(sc(NC(=O)c3ccc([N+](=O)[O-])o3)c2C(N)=O)C1`, the inhibition was 18% (inactive). Regarding `NC(=O)c1c(NC(=O)c2ccc([N+](=O)[O-])o2)sc2c1CCCC2`, the inhibition is -3.86% (inactive). With `CC(C)(C)c1ccc(C(=O)N2CCN(C(=O)c3ccco3)CC2)cc1`, the inhibition was 1.4% (inactive). For the compound `Cc1nn(-c2ccccc2)c(N2CCCC2)c1C=O`, the inhibition is -1.38% (inactive).

On to `O=S(=O)(c1ccccc1)c1nc(-c2ccco2)oc1NCCCn1ccnc1`, for which the inhibition is 5.16% (inactive). Take `CC(C)N(C(=O)COC(=O)[C@@H]1CC(O)CN1S(=O)(=O)c1ccc(C(C)(C)C)cc1)C(C)C` (stereo not given in full): the inhibition was 0.76% (inactive).
